Several values for one entry are separate records, joined by “and”; a condition that tells them apart may be missing. Equal entries are not always repeated. Inconclusive results are not listed. Activity calls are given as the source filed them. Unless noted, calls come from the whole dose curve; as a rule, active = well fitted curve in the direction sought with a large enough effect; inconclusive = small, poorly fitted or top-dose-only effect, or another doubt; inactive = no such curve, though single readings can be large; an effect the other way counts as inactive or inconclusive.
How the values were obtained:
[1] = molecular target: Alpha-galactosidase A (Homo sapiens) (UniProt P06280); assay: Counterscreen for Glucocerebrosidase Inhibitors: qHTS Assay for Human alpha-Galactosidase at pH 4.5 (AID 992); note: 0% is about no effect
Sequence of Alpha-galactosidase A (Homo sapiens) (P06280 whole entry, looked up): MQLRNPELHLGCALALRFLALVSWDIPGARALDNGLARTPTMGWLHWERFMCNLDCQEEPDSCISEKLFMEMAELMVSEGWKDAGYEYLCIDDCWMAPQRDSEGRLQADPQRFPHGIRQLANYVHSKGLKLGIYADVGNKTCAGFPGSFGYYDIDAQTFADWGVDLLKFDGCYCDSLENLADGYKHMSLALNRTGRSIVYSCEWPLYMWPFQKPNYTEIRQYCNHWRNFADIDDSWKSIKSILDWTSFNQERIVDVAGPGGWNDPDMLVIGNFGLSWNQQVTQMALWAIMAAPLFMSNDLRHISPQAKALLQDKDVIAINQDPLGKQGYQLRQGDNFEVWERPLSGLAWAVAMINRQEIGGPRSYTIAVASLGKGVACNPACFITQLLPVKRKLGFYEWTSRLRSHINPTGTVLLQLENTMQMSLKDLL
Method in brief: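 Citrate buffer pH 4.5, Tween-20 0.005%. Enzyme 2 nM, substrate 80 uM, 20 min RT. Stop pH 10. Fluorescence Ex 365/Em 440. AC50 by Hill fit.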

[2] = molecular target: alpha-glucosidase (Oryza sativa, rice) (UniProt Q653V4); assay: Counterscreen for Glucocerebrosidase Inhibitors: qHTS Assay for Rice alpha-Glucosidase at pH 5.0 (AID 997);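 note: 0% = full activity with enzyme and -100% = basal without enzyme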
Method in brief: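 Endpoint fluorogenic assay at pH 5.0: compounds (0.7 nM to 77 uM) titrated against 4 nM rice enzyme and 400 uM 4-MU-alpha-glucoside for 20 min at room temperature; NaOH/glycine stop, read ex 365/em 440 nm, Hill-fitted AC50.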

[3] = Validation of Assay for Modulators of Lamin A Splicing (AID 1459; active = well fitted curve in the direction sought with a large enough effect in the signal ratio; the % refers to the signal ratio;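 note: cells exposed to compound for two days before reading; 0% is about no effect; ratio rise marks activators and ratio drop marks inhibitors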)
Method in brief: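 S3 HeLa cells stably expressing a lamin A-EGFP splicing minigene and DsRed2 were seeded at 600 cells/well in Opti-MEM with 2% FBS, pin-dosed, and incubated 48 hrs at 37 °C, 5% CO2. Laser-scanning cytometry (488 nm) gave GFP/RFP total intensity ratio.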

[4] = qHTS Assay for Lipid Storage Modulators (AID 1519; calls by dose curve; for activity change, negative = inhibition: % is set by controls: 0 for no effect and ±100 for the full control effect); details: Drosophila S3 cells, BODIPY lipid droplet/cell ratio, laser cytometry, cells loaded with oleic acid
Method in brief: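 Cells seeded at 5,000 per well were treated with compounds over a concentration series and loaded with oleic acid (400 uM, as added). Lipid droplet fluorescence (488 nm excitation, 500-530 nm channel) was read by laser-scanning cytometry and normalized to 20 uM Triacsin C.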

[5] = Counterscreen for APE1 Inhibitors: Fluorescent Dye Displacement Validation Assay (AID 1707);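 note: plate controls were ThO with dsDNA and no compound for no effect and ThO without dsDNA for full effect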
Method in brief: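 Signal: ThO fluorescence (ex 480 nm/em 540 nm) on binding 50 nM dsDNA; displacement by test compound reduces it. Conditions: 250 nM dye, 50 mM Tris-HCl pH7.5, 2 mM MgCl2, 50mM NaCl, 0.01% Tween-20.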

[6] = qHTS for differential inhibitors of proliferation of Plasmodium falciparum line 7G8 (AID 1815);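 note: parasite growth measured after three days of incubation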; note: potency is the fitted concentration of half-maximal effect;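 for activity change, negative = inhibition: plate controls were vehicle wells for no effect and reference inhibitor wells for full effect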
[7] = qHTS for differential inhibitors of proliferation of Plasmodium falciparum line GB4 (AID 1816); details: Potency: Plasmodium falciparum GB4 proliferation inhibition;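 note: parasite growth measured after 72 h incubation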; note: potency is the fitted concentration of half-maximal effect;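 for activity change, negative = inhibition: 0% = vehicle DMSO and -100% = reference inhibitor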
[8] = qHTS for differential inhibitors of proliferation of Plasmodium falciparum line 3D7 (AID 1876); note: potency is the fitted concentration of half-maximal effect
[9] = qHTS for differential inhibitors of proliferation of Plasmodium falciparum line D10 (AID 1877);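 note: parasites grown with compound for 72 h before DNA staining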; note: potency is the fitted concentration of half-maximal effect;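 for activity change, negative = inhibition: plate controls were vehicle wells for no effect and reference inhibitor wells for full effect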
[10] = qHTS for differential inhibitors of proliferation of Plasmodium falciparum line Dd2 (AID 1882); details: Potency: Plasmodium falciparum Dd2 proliferation inhibition; note: nearly all actives have a fitted effect of over 65% in size; note: potency is the fitted concentration of half-maximal effect;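 for activity change, negative = inhibition: plate controls were DMSO vehicle for no effect and 0.29 µM artemisinin for full effect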
Method in brief: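 SYBR Green DNA fluorescence (ex 485, em 535 nm) after overnight lysis quantifies parasite growth; compound exposure lasted 72 h at 37 C on infected red cells at 2.5% hematocrit, 0.3% parasitemia (final). Artemisinin 0.29 uM and vehicle wells define normalization.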

[11] = qHTS for differential inhibitors of proliferation of Plasmodium falciparum line W2 (AID 1883); details: Potency: Plasmodium falciparum W2 proliferation inhibition;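 note: parasites grown with compound for 72 h before lysis and staining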; note: potency is the fitted concentration of half-maximal effect;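 for activity change, negative = inhibition: 0% = vehicle wells and -100% = control inhibitor wells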
[12] = qHTS for differential inhibitors of proliferation of Plasmodium falciparum line HB3 (AID 1886); details: Potency: Plasmodium falciparum HB3 proliferation inhibition;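 note: parasites grown with compound for 72 h before SYBR Green readout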; note: potency is the fitted concentration of half-maximal effect;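 for activity change, negative = inhibition: plate controls were vehicle for no effect and reference inhibitor for full effect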
[13] = Cell Viability - LYMP2-022 (AID 987);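 note: 0% = DMSO alone and full effect = tetraoctylammonium bromide at 92 µM; nearly all actives have a fitted effect of over 55% in size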
Method in brief: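 Cells were seeded at 2500 per well, rested 5 hr at 37 C, and treated with titrated compounds for 24 hr at 37 C. Cellular ATP was then quantified by luciferase luminescence, and AC50 values were derived from Hill-modelled concentration-response curves.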

[14] = Cell Viability - LYMP2-024 (AID 988);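 note: plate controls were DMSO only for no effect and 92 µM tetraoctylammonium bromide for full effect; nearly all actives have a fitted effect of over 60% in size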
Method in brief: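 qHTS cytotoxicity, human lymphoblastoid line, complete medium; 24 h cpd treatment, 37 C; CellTiter-Glo ATP luminescence readout; tetraoctylammonium bromide positive control; AC50 via Hill fit.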

[15] = Cell Viability - LYMP2-026 (AID 989);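 note: cells exposed to compound for 24 h at 37 °C; % is set by controls: 0 for no effect and ±100 for the full control effect; nearly all actives have a fitted effect of over 50% in size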
Method in brief: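 Cells are seeded at 2500 per well and held 5 hr at 37 C. Compounds are added in concentration series for 24 hr, then CellTiter-Glo reagent is applied and luminescence read.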

[16] = Cell Viability - LYMP1-002 - Assay at 24 hr (AID 993); note: % is set by controls: 0 for no effect and ±100 for the full control effect
Method in brief: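 Acute toxicity is measured as concentration-dependent loss of cellular ATP in a human lymphoblastoid line (Coriell LYMP1-002) after 24 h treatment in complete medium. ATP is quantified by luciferase luminescence and AC50 derived by Hill modelling.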

[17] = Cell Viability - LYMP1-002 - Assay at 40 hr (AID 994); note: nearly all actives have a fitted effect of over 60% in size; note: potency is the fitted concentration of half-maximal effect
Method in brief: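 Cells are plated at 2500 per well and rested 5 hr at 37 C. Compounds are added and incubated 40 hr at 37 C. CellTiter-Glo reagent is added for 30 min at room temperature before luminescence is read.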

[18] = molecular target: DNA repair nuclease/redox regulator APEX1 (Homo sapiens) (UniProt P27695); assay: qHTS Validation Assay for Inhibitors of the Human Apurinic/apyrimidinic Endonuclease 1 (APE1) (AID 1705;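 note: TAMRA fluorescence gain over two minutes as APE1 cuts a quenched THF abasic duplex; % is set by controls: 0 for no effect and ±100 for the full control effect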)
Sequence of DNA repair nuclease/redox regulator APEX1 (Homo sapiens) (P27695 whole entry, looked up): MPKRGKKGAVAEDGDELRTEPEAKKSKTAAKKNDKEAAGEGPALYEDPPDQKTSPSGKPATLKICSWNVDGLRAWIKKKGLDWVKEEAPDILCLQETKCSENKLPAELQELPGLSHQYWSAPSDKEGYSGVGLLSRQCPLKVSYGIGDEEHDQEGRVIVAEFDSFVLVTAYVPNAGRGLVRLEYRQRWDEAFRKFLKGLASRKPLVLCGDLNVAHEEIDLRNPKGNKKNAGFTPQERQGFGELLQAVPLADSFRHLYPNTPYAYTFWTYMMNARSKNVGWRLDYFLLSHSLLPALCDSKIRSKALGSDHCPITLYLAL
Method in brief: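 Human APE1 was preincubated with compound for 15 min at room temperature, then 50 nM (final) THF-abasic double-stranded DNA substrate bearing 5'-TAMRA and 3'-BHQ-2 was added. Incision-driven fluorescence rise (ex 525/em 598 nm) was read kinetically.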

[19] = molecular target: Endonuclease 4 (Escherichia coli (strain K12)) (UniProt P0A6C1); assay: Counterscreen for APE1 Inhibitors: qHTS Validation Assay for Inhibitors of Endonuclease IV (AID 1708); note: % is set by controls: 0 for no effect and ±100 for the full control effect
Method in brief: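 Conditions: 2 nM enzyme, 50 nM TAMRA/BHQ-2 substrate, pH 7.5 Tris buffer with 2 mM MgCl2, RT. Compound preincubation 15 min; readout three fluorescence reads 60 s apart, third-minus-first.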

[20] = qHTS Assay for Modulators of Human Peripheral Myelin Protein 22 (PMP22) Expression/Activity (AID 1967; active = well fitted curve in the direction sought with a large enough effect in the signal ratio; the % refers to the signal ratio;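 note: 0% = untreated cells and 100% end not stated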)
Method in brief: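 MSC80 mouse Schwann cells stably carrying Pmp22 promoter–green click beetle luciferase plus EF-alpha–red luciferase control were dosed for 24h at 37 °C. Dual-colour luminescence was filter-overlap corrected; %Activity came from green/red ratio versus untreated cells.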

[21] = measured here: cell count channel max response
[22] = measured here: lipid channel max response

CC1=C(C)C(=O)C(CCCCC#CCCCC#CCO)=C(C)C1=O
-22.7%: max response [4, 21]
-21.4%: max response [4, 22]
inactive: outcome [1] | outcome [2] | outcome [3] | activity change, negative = inhibition ([4]; at 57.5 µM (top of the series)) 1.13% | outcome [5]
active: Potency [6] 2.24 µM | Potency [7] 2.51 µM | Potency [8] 8.91 µM | Potency [9] 14.1 µM | Potency [10] 10 µM | Potency [11] 3.55 µM | Potency [12] 8.91 µM

CCCCNC(=O)NS(=O)(=O)c1ccc(C)cc1
inactive: Potency [13] | Potency [14] | outcome [15] | outcome [16] | Potency [17] | outcome [2] | outcome [3] | activity change, negative = inhibition ([4]; at 25.7 µM (top of the series)) 0.284% | activity change, negative = inhibition ([4]; at 57.5 µM (top of the series)) 5.43% and -0.0777% | Potency [18] | outcome [5] | Potency [19] | Potency [7] | Potency [8] | Potency [9] | Potency [10] | Potency [11] | Potency [12] | outcome [20]
-2.83% and 21.8% and 21.4%: max response [4, 22]
-2.87% and 13.1% and 19.7%: max response [4, 21]

CC(C)COCC(CN(Cc1ccccc1)c1ccccc1)N1CCCC1 (stereo not given)
26.2%: max response [4, 22]
20%: max response [4, 21]
inactive: outcome [3] | activity change, negative = inhibition ([4]; at 57.5 µM (top of the series)) 2.08% | Potency [18] | outcome [5] | Potency [19] | Potency [6] | Potency [7] | Potency [8] | Potency [9] | Potency [10] | Potency [12]

CCOC(=O)C1=C(C)NC(C)=C(C(=O)OC)C1c1cccc([N+](=O)[O-])c1 (stereo not given)
active: Potency [6] 11.2 µM | Potency [7] 12.6 µM | Potency [8] 8.91 µM | Potency [9] 12.6 µM | Potency [11] 6.31 µM | Potency [12] 11.2 µM
inactive: outcome [3] | Potency [18] | outcome [5] | Potency [19]

COC(=O)[C@H]1[C@H]2C[C@@H]3c4[nH]c5cc(OC)ccc5c4CCN3C[C@H]2C[C@@H](OC(=O)c2cc(OC)c(OC)c(OC)c2)[C@@H]1OC
inactive: outcome [1] | outcome [2] | outcome [3] | Potency [18] | outcome [5]
active: Potency [17] 50.1 µM | Potency [6] 0.282 µM | Potency [7] 2 µM | Potency [8] 1.78 µM | Potency [9] 2.82 µM | Potency [10] 2.24 µM | Potency [11] 0.891 µM | Potency [12] 1.26 µM

FC(F)(F)c1ccccc1-n1ccnc1
11%: max response [4, 21]
25.3%: max response [4, 22]
inactive: outcome [1] | outcome [2] | outcome [3] | activity change, negative = inhibition ([4]; at 57.5 µM (top of the series)) 7.35% | Potency [18] | outcome [5] | Potency [19] | Potency [6] | Potency [7] | Potency [8] | Potency [9] | Potency [10] | Potency [12]

COc1cc(C(=O)OCCCN2CCCN(CCCOC(=O)c3cc(OC)c(OC)c(OC)c3)CC2)cc(OC)c1OC
8.49%: max response [4, 22]
11.7%: max response [4, 21]
active: Potency [6] 5.01 µM | Potency [7] 6.31 µM | Potency [8] 3.16 µM | Potency [9] 10 µM | Potency [10] 7.08 µM | Potency [11] 3.55 µM | Potency [12] 8.91 µM
inactive: outcome [1] | outcome [2] | outcome [3] | activity change, negative = inhibition ([4]; at 25.7 µM (top of the series)) -0.679% | Potency [18] | outcome [5]

COc1cc(Cc2cnc(N)nc2N)cc(OC)c1OC
inactive: Potency [13] | Potency [14] | outcome [15] | outcome [1] | outcome [16] | Potency [17] | outcome [2] | outcome [3] | activity change, negative = inhibition ([4]; at 25.7 µM (top of the series)) -1.74% | Potency [18] | outcome [5] | Potency [19] | outcome [20]
-5.27%: max response [4, 22]
-1.95%: max response [4, 21]

CC(C)NCC(O)c1cc(O)cc(O)c1 (stereo not given)
inactive: outcome [3] | activity change, negative = inhibition ([4]; at 57.5 µM (top of the series)) 10.7% and 0.0278% | outcome [5] | Potency [19] | Potency [6] | Potency [7] | Potency [8] | Potency [9] | Potency [10] | Potency [11] | Potency [12] | outcome [20]
8.74% and -21.1%: max response [4, 21]
23% and -23.1%: max response [4, 22]

CNCCC(Oc1ccccc1OC)c1ccccc1 (stereo not given)
inactive: outcome [3] | Potency [18] | outcome [5] | Potency [19] | Potency [9] | Potency [12]
active: Potency [6] 3.55 µM

Cc1ccc(S(=O)(=O)NC(=O)NN2CCCCCC2)cc1
inactive: outcome [1] | outcome [2] | outcome [3] | activity change, negative = inhibition ([4]; at 25.7 µM (top of the series)) 0.497% | activity change, negative = inhibition ([4]; at 57.5 µM (top of the series)) 9.8% | Potency [18] | outcome [5] | Potency [6] | Potency [7] | Potency [8] | Potency [9] | Potency [10] | Potency [11] | Potency [12] | outcome [20]
2.19% and 33.1%: max response [4, 22]
0.635% and 17.7%: max response [4, 21]

COc1cc2c(cc1OC)-c1cc(=Nc3c(C)cc(C)cc3C)n(C)c(=O)n1CC2
active: Potency [6] 2.24 µM | Potency [7] 2.24 µM | Potency [8] 2 µM | Potency [9] 3.98 µM | Potency [10] 8.91 µM | Potency [11] 3.55 µM | Potency [12] 3.55 µM
inactive: outcome [1] | outcome [2] | outcome [3] | Potency [18] | outcome [5] | Potency [19]

CCOC(=O)c1cnc2c(cnn2CC)c1NN=C(C)C
inactive: outcome [1] | outcome [2] | outcome [3] | Potency [18] | Potency [9] | Potency [10]

O=C(O)CCCCCCCC(=O)O
inactive: outcome [1] | outcome [2] | outcome [3] | outcome [5] | Potency [19] | Potency [6] | Potency [7] | Potency [8] | Potency [9] | Potency [10] | Potency [11] | Potency [12]

Source: PubChem BioAssay (NCATS)
